Compound activity as filed in PubChem BioAssay.
BL2 CD40 inh – inhibitors of CD40-induced NF-kB signaling, primary screen, BL2 cells, luciferase reporter, single point. inhibition, % at 10 µM. actives 0.94% (n = 83,000). AID 1053188, 2014. CD40L-induced, 4 h;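 active = mean inhibition of at least 50% with a set share of replicates also reaching that level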;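 note: 0% = neutral control wells and 100% = IKK inhibitor VII at 50 µM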
An asterisk follows results filed as active; ! = not confirmed by another sample; [ ] = remark or other dose. This excerpt belongs to a sample that is enriched for hits.

SMILES	BL2 CD40 inh
Cc1noc(C)c1S(=O)(=O)Nc1ccc2c(c1)C(=O)N([C@@H](C)CO)C[C@@H](C)[C@H](CN(C)C(=O)Nc1cccc3ccccc13)OCCCC[C@@H](C)O2	36[25 µM]
CCCN(CCC)CC1CCCCN1CCNC(=O)N1c2ccccc2C(=O)Nc2cccnc21 (centres undefined)	-15[25 µM]
O=C(c1cccnc1)N1C[C@@H]2[C@H](c3ccccc31)[C@H](CO)N2C(=O)C1CC1	-1
Cc1nc(Nc2nc3ccccc3o2)nc(C)c1C	6
C[C@H]1CN(C)C(=O)c2cccc(N)c2O[C@H]1CN(C)S(C)(=O)=O	-6
COc1ccc(-c2ccc3c(c2)[C@H]2[C@H](CCN2S(=O)(=O)c2ccc(OC)cc2)[C@H](CO)N3C)cc1	-4[25 µM]
O=C1C=CC(=O)c2c(O)c(N3CCN(CCOCCO)CC3)c(Br)c(O)c21	85*
CCOc1ccc(/C=C/C(=O)N(CC)CC(=O)Nc2c(F)cccc2F)cc1OC	5
CC(=O)N1[C@@H]2c3cccc(=O)n3C[C@H]1[C@H](CO)[C@H]2C(=O)NC1CCCC1	-1[25 µM]
CC(=O)N1[C@@H](CO)[C@H](c2ccc(-c3cccc(F)c3)cc2)[C@@H]1CNC(=O)C1CC1	3
CC(=O)Cn1c(CN2CCCC2)nc2ccccc2c1=O	0
CC(C)[C@H](N)C(=O)N[C@H]1CCC2C3CC=C4C[C@@H](O)CC[C@]4(C)C3CC[C@@]21C (some centres undefined)	71*
O=C(c1ccncc1)N1CC[C@@H]2[C@H](CO)Nc3ccc(-c4ccc(F)cc4)cc3[C@@H]21	-47[25 µM]
NNC(=O)c1cccc(COc2cccc(Br)c2)c1	-57
COc1ccccc1S(=O)(=O)N1[C@@H]2CNC[C@H]1C2c1ccc(/C=C/c2ccccc2)cc1 (some centres undefined)	14[25 µM]
c1ccc2sc(-c3ccncc3)nc2c1	-64
Fc1ccccc1-c1ccc(C2[C@H]3CNC[C@@H]2N3CC2CC2)cc1 (some centres undefined)	-3[25 µM]
COc1ccccc1NC(=O)N(C)C[C@H]1OCc2ccccc2-c2c(n(C)c3ccccc23)C(=O)N([C@@H](C)CO)C[C@H]1C	1
N#CC1(NC(=O)COC(=O)c2cc([N+](=O)[O-])ccc2N2CCCC2)CCCCC1	44*
CC(=O)N(C)c1ccc(C=C2C=Cc3ccccc32)cc1	72*
C[C@@H]1CN([C@H](C)CO)C(=O)c2c(c3ccccc3n2C)-c2ccccc2CO[C@H]1CN(C)Cc1cccc(O)c1	9
C/C=C/c1ccccc1[C@@H]1[C@@H](C#N)N(C(=O)c2cccnc2)[C@@H]1CO	19[25 µM]
N#Cc1ccc(-c2ccc3c(c2)[C@@H]2[C@@H](CCN2C(=O)c2ccc4c(c2)OCO4)[C@@H](CO)N3)cc1	-14[25 µM]
N#Cc1cccc(-c2ccc([C@@H]3[C@H](CO)N4CCCCN(C(=O)Nc5cccc(F)c5)C[C@@H]34)cc2)c1	92*[25 µM]
COCCNC(=O)C1CCCN(Cc2ccc(C(C)C)cc2)CC1 (centres undefined)	7
SMILES	BL2 CD40 inh
CO[C@@H](CN(C)C(=O)C1CC1)[C@@H](C)CN(C(=O)Nc1ccc(C(F)(F)F)cc1)[C@H](C)CO	0
CC=Cc1ccc2n(c1=O)C[C@@H]1[C@@H](CO)[C@H](C(=O)NCCc3cn(C)cn3)[C@H]2N1C(=O)CC1CC1 (mixture of isomers)	-6[25 µM]
C[C@@H](N)C(=O)N[C@H]1CCC2C3CC=C4C[C@@H](O)CC[C@]4(C)C3CC[C@@]21C (some centres undefined)	2
Cc1ccc(CN2C(=O)S/C(=C\c3ccccc3OCC(=O)O)C2=O)cc1	7
CC(=NNC(=S)N1CCC1)c1ccccn1	97*
CN(C)C(=O)c1cccc(-c2cnc3c(NC=O)cc(-c4cccc(C(F)(F)F)c4)cn23)c1	65*
C[C@@H]1CCCCO[C@@H](CN(C)Cc2ccc(Cl)c(Cl)c2)[C@H](C)CN([C@H](C)CO)C(=O)c2cc(NS(=O)(=O)c3cccs3)ccc2O1	58*[25 µM]
O=C(Nc1ccc(F)cc1)N1[C@H](CO)[C@@H]2c3ccccc3NC[C@@H]21	-11[25 µM]
c1ccc(OCCSc2nnnn2-c2ccccc2)cc1	-20
O=C(Cc1ccccc1)N1CC[C@@H]2[C@H](CO)Nc3ccc(-c4cccc(F)c4)cc3[C@@H]21	-22[25 µM]
C[C@@H]1CN([C@@H](C)CO)C(=O)c2ccccc2-c2ccccc2CO[C@H]1CN(C)S(=O)(=O)c1ccc([N+](=O)[O-])cc1	2[25 µM]
Cc1ccc(S(=O)(=O)N(C)C[C@H]2OCc3ccccc3-c3ccccc3C(=O)N([C@H](C)CO)C[C@@H]2C)cc1	14
N#C[C@H]1[C@H](c2ccc(C#CC3CCCCC3)cc2)[C@H](CO)N1C(=O)Nc1ccc(F)cc1	51*[25 µM]
CCCNC(=O)Nc1ccc2c(c1)OC[C@H](C)N(S(C)(=O)=O)C[C@H](C)[C@@H](OC)CN(C)C2=O	-4[25 µM]
COc1ccccc1C#Cc1ccc([C@H]2[C@@H](C#N)N(C(=O)C3CCC3)[C@@H]2CO)cc1	-7[25 µM]
COc1ccc(OCCOC(=O)c2cccs2)cc1	-17
CNC(=O)C1OC(n2cnc3c(NCc4cccc(I)c4)ncnc32)C(O)C1O (centres undefined)	-5[25 µM]
O=C(C1CC1)N1CC[C@@H]2[C@H](CO)Nc3ccc(C4=CCCCC4)cc3[C@@H]21	16
C[C@@H]1CCCCO[C@@H](CN(C)Cc2ccc(C(F)(F)F)cc2)[C@H](C)CN([C@H](C)CO)C(=O)c2cc(NC(=O)Nc3cccc4ccccc34)ccc2O1	29[25 µM]
CO[C@@H]1CN(C)C(=O)c2cc(NC(=O)NC3CCCCC3)ccc2OC[C@@H](C)NC[C@H]1C	19
COc1ccc(CN(CCC(c2ccc(F)cc2)C2CCOC(C)(C)C2)C(=O)c2ccco2)cc1 (centres undefined)	37*
CC(C)(C)n1ncc2c(=O)n(CC(=O)NCc3ccc(F)cc3)cnc21	7
COc1ccc(C[C@@H]2CCn3cc(nn3)COC[C@@H](C)NC2=O)cc1	3[25 µM]
O=S(=O)(NCCc1nc2ccccc2[nH]1)c1ccccc1	9
O=C(CN1C(=O)c2ccccc2S1(=O)=O)Nc1ccccn1	7
SMILES	BL2 CD40 inh
CC1(c2ccc(OC(F)F)cc2)NC(=O)N(CC(=O)Nc2cccnc2Cl)C1=O (centres undefined)	-4
C[C@H]1CCCCO[C@@H](CN(C)C(=O)Nc2ccc(C(F)(F)F)cc2)[C@@H](C)CN([C@@H](C)CO)C(=O)c2cc(NC(=O)Nc3ccc4c(c3)OCO4)ccc2O1	3
Cc1ccc(-n2ncc3c(N4CCN(c5ccccc5)CC4)ncnc32)c(C)c1	15
COC(=O)c1ccc(N)cc1O	26
CC(=O)Nc1ccc2c(c1)C(=O)N(C)C[C@@H](C)[C@H](CN(C)C(C)=O)O2	-3
COc1ccc2c3c(n(C)c2c1)[C@H](CO)N(C(=O)Nc1ccc(F)cc1)CC31CCN(C(=O)Nc2ccc(F)cc2F)CC1	68*[25 µM]
C[C@@H]1C/C=C/C[C@H](c2ccc3c(c2)OCO3)NC(=O)[C@@H](C)N(C)C(=O)c2ccccc2O1	9
CC1C=NC(S(=O)(=O)N2CC[C@H]3[C@@H](CO)N(C)c4ccc(C5=CCCCC5)cc4[C@H]32)=N1 (some centres undefined)	-37[25 µM]
CC(=O)N(C)C[C@@H]1Oc2ccc(NS(C)(=O)=O)cc2CC(=O)N(C)C[C@@H]1C	6
O=C(C[C@@H]1C=C[C@@H](NC(=O)C2CCC2)[C@H](CO)O1)NC1CCCCC1	-4[25 µM]
COc1ccc2c3c(n(C)c2c1)[C@@H](CO)N(C(=O)Nc1ccc(F)cc1)CC31CCN(C(=O)Nc2c(C)noc2C)CC1	18[25 µM]
O=[N+]([O-])c1ccc(Sc2ccncn2)c([N+](=O)[O-])c1	103*
N#C[C@H]1[C@@H](c2ccc(C#CC3CCCCC3)cc2)[C@@H](CO)N1C(=O)Nc1ccc(F)cc1	62*[25 µM]
COc1ccc(NC(=O)O/N=C/c2c(C)nn(C(C)(C)C)c2C)cc1	64*
